Data: ChEMBL document CHEMBL3988442, “University of Dundee, Small-Polar-MMV Screening Library” (2021)
For some assays here: Potency and affinity values are given separately.

Legend:
Set-up in all cases: scale not given: direction of the effect not stated beside the values
[1] = biological target: Protein translocase subunit SecA (Escherichia coli (strain K12)) (UniProt P10408); assay: Assay to Identify E. coli SecA ATPase Inhibitors; assay type: functional; details: 30 µM
[2] = biological target: T1, Ubiquitin-activating enzyme e1, putative (Leishmania donovani (strain BPK282A1)) (UniProt E9BSI1); assay: Leishmania donovani Ubiquitin Activating Enzyme (LdE1); assay type: functional; details: 30 µM
T1 sequence (whole entry): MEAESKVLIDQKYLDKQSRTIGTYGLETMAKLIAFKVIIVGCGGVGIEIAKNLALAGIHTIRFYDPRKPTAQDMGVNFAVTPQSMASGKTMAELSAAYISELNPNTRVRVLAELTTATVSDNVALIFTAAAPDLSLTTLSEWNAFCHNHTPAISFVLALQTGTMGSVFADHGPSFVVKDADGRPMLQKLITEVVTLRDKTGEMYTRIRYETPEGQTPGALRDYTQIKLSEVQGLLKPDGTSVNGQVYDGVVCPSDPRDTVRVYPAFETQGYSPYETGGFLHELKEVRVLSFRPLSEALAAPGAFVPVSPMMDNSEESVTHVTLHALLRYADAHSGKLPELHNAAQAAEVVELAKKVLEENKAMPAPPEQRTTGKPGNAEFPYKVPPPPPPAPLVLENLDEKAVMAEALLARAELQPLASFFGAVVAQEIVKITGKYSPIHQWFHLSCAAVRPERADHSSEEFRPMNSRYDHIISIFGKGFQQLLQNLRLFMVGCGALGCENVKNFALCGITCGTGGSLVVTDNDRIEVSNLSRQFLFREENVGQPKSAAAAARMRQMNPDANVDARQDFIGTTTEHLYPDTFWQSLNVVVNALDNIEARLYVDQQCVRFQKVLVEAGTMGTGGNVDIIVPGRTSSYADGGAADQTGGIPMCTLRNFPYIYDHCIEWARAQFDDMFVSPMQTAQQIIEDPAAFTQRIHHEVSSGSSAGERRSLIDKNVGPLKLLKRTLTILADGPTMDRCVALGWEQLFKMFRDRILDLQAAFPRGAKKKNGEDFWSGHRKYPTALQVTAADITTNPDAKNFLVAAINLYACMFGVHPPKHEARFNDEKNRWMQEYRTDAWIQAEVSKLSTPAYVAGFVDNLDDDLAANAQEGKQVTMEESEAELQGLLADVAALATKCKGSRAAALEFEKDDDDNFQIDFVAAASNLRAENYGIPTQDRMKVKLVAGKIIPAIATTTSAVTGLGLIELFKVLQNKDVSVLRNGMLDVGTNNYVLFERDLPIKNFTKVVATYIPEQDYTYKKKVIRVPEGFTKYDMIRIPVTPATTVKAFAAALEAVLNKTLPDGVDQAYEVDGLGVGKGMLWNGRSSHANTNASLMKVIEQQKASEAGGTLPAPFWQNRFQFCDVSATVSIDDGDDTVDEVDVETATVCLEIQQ

[3] = biological target: AMP-activated protein kinase, AMPK (Homo sapiens) (UniProt P54646+O43741+P54619+Q9UGJ0+Q9Y478+Q13131+Q9UGI9); assay: AMP-dependent Kinase enzyme assay. An in vitro enzyme assay that detects ADP turnover that is directly proportional to AMPK activity. This uses naive AMPK that is activated during the assay with MK-8722; assay type: functional; details: 30 µM
[4] = biological target: Sialic acid-binding Ig-like lectin 9 (Homo sapiens) (UniProt Q9Y336); assay: Hs-Siglec9 ALPHAscreen SOP 20170721; details: 10 µM
Trypanosoma cruzi = assay: Trypanosoma cruzi phosphomannomutase and mannose-1-phosphate guanylyltransferase assay; assay type: functional; details: 10 µM
[5] = biological target: T2, Arginase-2, mitochondrial (Homo sapiens) (UniProt P78540); assay: in vitro enzyme assay to detect the production of urea directly proportional to the activity of Arginase II; assay type: functional; details: 33.3 µM; note: in the data most compounds retested in dose-response had high values
T2 sequence (whole entry): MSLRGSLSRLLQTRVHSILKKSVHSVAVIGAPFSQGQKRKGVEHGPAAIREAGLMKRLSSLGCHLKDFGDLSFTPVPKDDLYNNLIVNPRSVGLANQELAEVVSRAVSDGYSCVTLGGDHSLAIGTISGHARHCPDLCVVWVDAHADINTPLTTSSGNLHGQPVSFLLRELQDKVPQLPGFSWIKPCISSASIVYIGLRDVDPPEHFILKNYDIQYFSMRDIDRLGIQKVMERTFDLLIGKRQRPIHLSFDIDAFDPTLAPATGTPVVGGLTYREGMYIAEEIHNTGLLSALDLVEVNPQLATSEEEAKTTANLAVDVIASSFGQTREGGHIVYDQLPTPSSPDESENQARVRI

[6] = biological target: T3, Proteasome subunit beta (Trypanosoma cruzi) (UniProt O96673); assay: Trypanosoma cruzi proteasome chymotrypsin-like activity (TcProtChymo) assay.; note: in the data most compounds retested in dose-response had high values; assay type: functional; details: 9.37 µM
T3 sequence (whole entry): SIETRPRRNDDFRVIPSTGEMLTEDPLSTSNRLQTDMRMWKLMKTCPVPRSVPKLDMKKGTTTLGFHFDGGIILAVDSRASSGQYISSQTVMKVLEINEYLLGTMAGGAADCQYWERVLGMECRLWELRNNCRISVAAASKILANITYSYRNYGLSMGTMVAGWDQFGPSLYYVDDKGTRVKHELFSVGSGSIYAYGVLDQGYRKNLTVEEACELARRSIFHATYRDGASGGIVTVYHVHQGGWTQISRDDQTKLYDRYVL

Homo sapiens = species on record: Homo sapiens; assay: To identify inhibition of the IFN signalling (Jak-Stat) pathway via expression of an eGFP reporter gene under the control of an IFN-stimulated response element (ISRE) containing MxA promoter.; assay type: functional; details: 30 µM
[7] = biological target: T4, Tyrosyl-tRNA synthetase, putative (Trypanosoma cruzi (strain CL Brener)) (UniProt Q4DSP6); assay: Trypanosoma cruzi tyrosyl tRNA synthetase (TcYRS) _High Tyrosine SOP; assay type: functional; details: 30 µM; note: in the data most compounds retested in dose-response had high values
T4 sequence (whole entry): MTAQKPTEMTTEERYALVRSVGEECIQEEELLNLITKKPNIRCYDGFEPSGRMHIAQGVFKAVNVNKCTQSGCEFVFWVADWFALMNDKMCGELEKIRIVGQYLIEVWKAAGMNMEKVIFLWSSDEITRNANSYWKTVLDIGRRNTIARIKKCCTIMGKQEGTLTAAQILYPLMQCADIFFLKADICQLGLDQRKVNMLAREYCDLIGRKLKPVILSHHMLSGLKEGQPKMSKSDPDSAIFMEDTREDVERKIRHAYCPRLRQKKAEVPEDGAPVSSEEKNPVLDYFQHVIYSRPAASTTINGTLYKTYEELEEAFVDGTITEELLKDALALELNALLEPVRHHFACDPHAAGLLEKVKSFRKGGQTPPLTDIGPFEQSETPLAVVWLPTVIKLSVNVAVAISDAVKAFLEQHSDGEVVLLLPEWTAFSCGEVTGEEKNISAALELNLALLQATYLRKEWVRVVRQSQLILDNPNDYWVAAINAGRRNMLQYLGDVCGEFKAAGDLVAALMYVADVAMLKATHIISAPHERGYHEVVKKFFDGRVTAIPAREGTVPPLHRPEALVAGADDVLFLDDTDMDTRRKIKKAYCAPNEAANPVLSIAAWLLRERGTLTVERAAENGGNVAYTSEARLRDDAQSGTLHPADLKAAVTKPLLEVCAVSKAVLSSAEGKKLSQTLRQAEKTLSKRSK

[8] = biological target: T4, Tyrosyl-tRNA synthetase, putative (Trypanosoma cruzi (strain CL Brener)); assay: Trypanosoma cruzi tyrosyl tRNA synthetase (TcYRS) SOP; assay type: functional; details: 30 µM
[9] = biological target: Chromo domain-containing protein 1 (Saccharomyces cerevisiae (strain ATCC 204508 / S288c) (Baker's yeast)) (UniProt P32657); assay: ScCHD-1 Enzyme Inhibition Assay; assay type: functional; details: 30 µM; note: in the data most compounds retested in dose-response had high values
Sequence of Chromo domain-containing protein 1 (Saccharomyces cerevisiae (strain ATCC 204508 / S288c) (Baker's yeast)) (P32657 whole entry, the tested form may be a part): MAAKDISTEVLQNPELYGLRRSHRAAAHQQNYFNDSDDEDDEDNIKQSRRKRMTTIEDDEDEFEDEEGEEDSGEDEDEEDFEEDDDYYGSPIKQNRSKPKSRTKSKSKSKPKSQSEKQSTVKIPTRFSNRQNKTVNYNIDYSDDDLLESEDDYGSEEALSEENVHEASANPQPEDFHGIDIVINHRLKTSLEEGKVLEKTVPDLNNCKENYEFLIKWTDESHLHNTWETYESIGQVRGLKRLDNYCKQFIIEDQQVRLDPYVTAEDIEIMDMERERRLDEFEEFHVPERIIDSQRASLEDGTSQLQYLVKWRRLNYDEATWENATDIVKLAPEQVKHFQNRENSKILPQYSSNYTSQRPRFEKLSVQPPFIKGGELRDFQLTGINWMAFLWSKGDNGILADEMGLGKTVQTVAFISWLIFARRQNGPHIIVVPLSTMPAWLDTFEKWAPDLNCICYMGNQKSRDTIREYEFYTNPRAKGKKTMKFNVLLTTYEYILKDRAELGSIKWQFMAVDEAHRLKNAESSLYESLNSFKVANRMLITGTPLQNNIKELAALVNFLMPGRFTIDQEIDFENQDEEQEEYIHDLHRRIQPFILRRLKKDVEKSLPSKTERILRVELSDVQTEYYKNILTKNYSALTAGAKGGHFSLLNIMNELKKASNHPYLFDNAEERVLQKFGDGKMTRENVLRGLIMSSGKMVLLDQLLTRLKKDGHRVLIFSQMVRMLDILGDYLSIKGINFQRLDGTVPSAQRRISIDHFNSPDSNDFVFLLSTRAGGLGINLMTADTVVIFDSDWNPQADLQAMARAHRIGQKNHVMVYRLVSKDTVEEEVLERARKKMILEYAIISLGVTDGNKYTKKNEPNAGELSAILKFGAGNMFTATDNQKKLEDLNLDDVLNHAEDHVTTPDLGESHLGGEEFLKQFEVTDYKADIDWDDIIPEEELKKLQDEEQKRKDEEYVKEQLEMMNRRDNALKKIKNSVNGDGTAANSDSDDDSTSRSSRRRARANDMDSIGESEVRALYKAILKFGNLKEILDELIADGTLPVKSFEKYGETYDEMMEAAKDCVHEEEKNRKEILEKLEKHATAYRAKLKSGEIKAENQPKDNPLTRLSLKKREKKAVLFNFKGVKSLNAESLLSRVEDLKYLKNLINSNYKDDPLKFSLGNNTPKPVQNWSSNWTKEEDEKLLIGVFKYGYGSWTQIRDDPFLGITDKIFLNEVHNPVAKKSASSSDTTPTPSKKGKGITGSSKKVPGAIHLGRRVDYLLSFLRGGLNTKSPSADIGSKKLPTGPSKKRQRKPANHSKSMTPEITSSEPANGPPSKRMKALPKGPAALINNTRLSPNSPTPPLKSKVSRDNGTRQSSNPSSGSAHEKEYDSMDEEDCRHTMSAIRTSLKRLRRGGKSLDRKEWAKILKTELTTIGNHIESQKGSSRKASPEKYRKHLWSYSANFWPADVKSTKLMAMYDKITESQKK

Sequence of Protein translocase subunit SecA (Escherichia coli (strain K12)) (P10408 whole entry): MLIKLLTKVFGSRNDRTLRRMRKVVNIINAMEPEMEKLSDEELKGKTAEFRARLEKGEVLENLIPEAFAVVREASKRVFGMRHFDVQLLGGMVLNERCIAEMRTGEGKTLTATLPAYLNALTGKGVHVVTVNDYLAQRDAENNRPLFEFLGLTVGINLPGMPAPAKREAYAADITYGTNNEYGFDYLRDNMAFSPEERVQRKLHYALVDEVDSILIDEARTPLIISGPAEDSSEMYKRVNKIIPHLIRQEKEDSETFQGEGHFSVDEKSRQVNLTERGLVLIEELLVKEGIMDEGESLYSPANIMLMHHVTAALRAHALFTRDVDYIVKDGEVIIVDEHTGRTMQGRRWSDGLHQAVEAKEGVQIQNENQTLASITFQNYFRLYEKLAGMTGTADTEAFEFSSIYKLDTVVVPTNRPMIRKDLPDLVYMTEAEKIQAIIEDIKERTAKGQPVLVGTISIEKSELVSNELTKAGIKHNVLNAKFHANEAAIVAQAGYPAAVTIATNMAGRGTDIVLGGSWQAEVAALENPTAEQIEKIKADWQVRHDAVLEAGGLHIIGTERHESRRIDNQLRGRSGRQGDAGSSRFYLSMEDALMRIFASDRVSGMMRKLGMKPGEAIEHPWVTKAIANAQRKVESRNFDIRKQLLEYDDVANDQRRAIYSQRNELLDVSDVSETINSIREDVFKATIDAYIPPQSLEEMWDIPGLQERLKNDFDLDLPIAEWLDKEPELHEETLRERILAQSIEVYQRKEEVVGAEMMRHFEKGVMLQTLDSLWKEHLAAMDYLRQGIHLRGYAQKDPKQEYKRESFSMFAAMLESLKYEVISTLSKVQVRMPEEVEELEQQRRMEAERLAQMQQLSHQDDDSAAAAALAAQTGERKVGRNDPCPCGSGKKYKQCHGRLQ
Sequence of Sialic acid-binding Ig-like lectin 9 (Homo sapiens) (Q9Y336 whole entry): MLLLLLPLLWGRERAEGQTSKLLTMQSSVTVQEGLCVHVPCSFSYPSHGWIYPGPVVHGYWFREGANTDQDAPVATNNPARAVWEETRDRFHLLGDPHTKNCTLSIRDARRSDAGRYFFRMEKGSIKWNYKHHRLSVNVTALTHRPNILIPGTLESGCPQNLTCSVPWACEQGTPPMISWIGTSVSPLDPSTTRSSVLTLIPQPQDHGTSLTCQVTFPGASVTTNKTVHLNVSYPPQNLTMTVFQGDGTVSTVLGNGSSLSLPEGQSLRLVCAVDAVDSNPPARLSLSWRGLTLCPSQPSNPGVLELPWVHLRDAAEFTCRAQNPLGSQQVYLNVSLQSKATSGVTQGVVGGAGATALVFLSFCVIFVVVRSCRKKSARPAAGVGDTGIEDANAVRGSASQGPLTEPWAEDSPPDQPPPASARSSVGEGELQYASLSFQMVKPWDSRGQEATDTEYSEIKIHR

| Structure (SMILES) | Percent Effect [1] | Percent Effect [2] | Percent Effect [3] | Percent Effect [4] | Percent Effect (Trypanosoma cruzi) | Percent Effect [5] | Percent Effect [6] | Percent Effect (Homo sapiens) | Percent Effect [7] | Percent Effect [8] | Percent Effect [9] |
| --- | --- | --- | --- | --- | --- | --- | --- | --- | --- | --- | --- |
| CCCNC(=O)Cn1nc(C(C)C)c2cnn(C(C)(C)C)c2c1=O | -3.37% | 5.48% | -13.9% | 4.27% | -0.392% | 2.27% | 16.1% | 5.42% | 8.6% | 15% | -5.95% |
| Cc1nnc(NC(=O)NCc2cc(F)cc(F)c2)s1 | -1.16% | 21.1% | -3.09% | -15.6% | -9.43% | 5.75% | 10.7% | 13.5% | 4.43% | 13.6% | -3.4% |
| COc1ccc(CN(Cc2cccnc2)CC2CCCO2)c(OC)c1 (configuration not stated) | -1.69% | -2.67% | 11.4% | 2.14% | 6.69% | -1.63% | 7.67% | 3.47% | 2.13% | 6.41% | -2.64% |
| CC(NC(=O)CSCC#N)c1cccc(NC(=O)c2ccccc2)c1 (configuration not stated) | -6.35% | 15.8% | -4.8% | 13.9% | 4.76% | 1.08% | 8.38% | 12.6% | 5.42% | 23.5% | -7.99% |
| CSC(C)(C)CNC(=O)NC1CCN(C)CC1 | -2.43% | 5.33% | -2.46% | 7.43% | 3.21% | 15.6% | 0% | 21.1% | 4.92% | 6.17% | -2.97% |
| O=C(c1ccc(F)cc1)N1CCN2C[C@H](OCc3ccccn3)C[C@H]2C1 | -5.08% | 8.11% | 5.44% | -1.47% | -2.83% | 1.59% | 20.7% | -8.06% | 7.57% | 12.8% | 1.66% |
| Cc1noc(C2CCC3(CCN(C(=O)c4c(C)noc4C)CC3)O2)n1 (configuration not stated) | -6.54% | 2.7% | -4.63% | 17.5% | 7.53% | -6.2% | 0.0858% | 5.82% | -4.3% | 11.1% | -1.92% |
| Cn1cc(C2CCCN2C(=O)CCCOc2ccc(F)cc2F)cn1 (configuration not stated) | -6.14% | 10.1% | 1.86% | 9.73% | -0.283% | 1.9% | -3.36% | -0.895% | 4.43% | 3.8% | -1.53% |
| CN1CCC(c2nnc(CN3CCC(O)CC3)n2C)CC1 | -3.38% | 8.22% | 6.23% | -1.15% | -1.76% | 1.82% | 8.87% | 1% | 4.3% | 15% | -4.74% |
| CC(=O)N(Cc1ncc(C)o1)C1CCN(Cc2cccc(C#N)c2)C1 (configuration not stated) | -5.59% | 5.41% | -3.95% | 9.41% | -2.44% | -1.74% | 5.24% | 5.84% | 0% | 1.24% | -0.172% |
| O=C(CCCc1nc2ccccc2[nH]1)N1CCCC(n2cccn2)C1 (configuration not stated) | -4.65% | 10.5% | -3.13% | 5.64% | 8.27% | -5.36% | 7.18% | -2.05% | 5.39% | 17.1% | -12% |
| Cc1nc2c(c(C)c1CC(=O)Nc1ccc(Cl)cc1)c(=O)[nH]n2C | -8.55% | 10.7% | -2.37% | 20.4% | 5.36% | 6.77% | 6.97% | 11.7% | 3.83% | 13.6% | 3.39% |
| Cc1cc(C(=O)N2CCN(C(=O)Cc3ccccn3)CC2)c(C)s1 | -3.63% | 6.33% | 1.98% | -0.00439% | -1.54% | -11% | 4.8% | -10.2% | 7.29% | 7.59% | 5.75% |
| Cc1ccc(C(=O)N2CCN(C(=O)Nc3ccccn3)CC2)o1 | -7.04% | -2.6% | 9.04% | -0.542% | -5.58% | 2.32% | 9.13% | 11% | 0% | -4.71% | -16.4% |
| COCc1nc2cc(NCc3ccc(C)o3)ccc2o1 | -4.96% | 13.5% | -42.7% | 8.51% | 6.05% | 37.1% | 14.3% | -1.74% | 13.9% | 15.8% | -2.51% |
| CCc1[nH]ncc1C(=O)N1CCCN(Cc2cnn(C)c2)CC1 | 0.347% | 15.6% | 6.03% | -6.37% | -0.0979% | 5.68% | 8% | 21.9% | 5.71% | 18.8% | -17.9% |
| CCOCCn1nc(C)cc1C(=O)N1CCOCC(CO)C1 (configuration not stated) | -2.3% | 18.9% | 0.311% | 24.4% | 7.14% | 31.9% | 22.1% | 1.44% | 3.7% | 12.2% | -10.6% |
| COc1cc(C(=O)NC(CC(=O)O)c2cccs2)cc(Cl)c1OC (configuration not stated) | -3% | 8.86% | 6.71% | -5.2% | -3.79% | 1.07% | 20.9% | -0.746% | 2.08% | 5.06% | -25.4% |
| O=c1cc(CN2CCCC(CCc3c(F)cccc3F)C2)[nH]c(=O)[nH]1 (configuration not stated) | 1.76% | 10.8% | -7.22% | 1.61% | 4.25% | 14.3% | 16.7% | 25% | 10.1% | 19.5% | -4.32% |
| CN(CC1(O)CCCN(CCC2CCCCC2)C1=O)C1CCOCC1 (configuration not stated) | -5.39% | 10.7% | -4.88% | 15.6% | 7.5% | 6.77% | 6.8% | 6.58% | 4.92% | 13.6% | -3.45% |
| O=C(O)C1(Cc2cc(-c3ccc(F)cc3F)no2)CCOCC1 | -4.49% | 4.05% | 11% | -5.88% | -8.3% | -9.51% | 14.2% | 6.33% | -4.3% | -1.3% | -7.79% |
| O=C(c1ccc[nH]1)N1CCn2cc(CN3CCCC3)nc2C1 | -5.65% | 0% | 7.25% | -0.683% | -3.35% | -0.699% | 9.07% | 8.62% | 1.06% | 3.85% | -0.931% |
